Assay results: PubChem BioAssay (EPA / NIEHS)
Records with an inconclusive call do not appear. Calls of active or inactive are those of the source. The calls were made as follows: active = hit-call score of the fitted dose curve at least 0.9, where 1 is the maximum; inconclusive = response in the unintended direction; inactive = score below 0.9.

Each compound was assayed against human Phosphodiesterase 5 (PDE5), PDE5A (gene 8654) (UniProt O76074) (assay: NVS_ENZ_hPDE5: NovaScreen (NVS) Enzymatic Assay for human Phosphodiesterase 5 (PDE5) (AID 2283194)).
Outline: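 Recombinant human PDE5 with specific substrate, read 1 h after dosing by fluorescence with electrophoretic mobility-shift separation of substrate and product. Initial single-concentration duplicate screen at 25 uM, actives followed in concentration series; loss of activity versus DMSO.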

SMILES | outcome | AC50
Cc1cnc(C2=NC(C)(C(C)C)C(=O)N2)c(C(=O)O)c1 (stereo not given) | inactive | 
CC(C)Nc1nc(Cl)nc(NC(C)C)n1 | inactive | 
CCOP(=O)(OCC)Oc1nc(Cl)c(Cl)cc1Cl | inactive | 
Cc1nc(N(C)C)nc(OC(=O)N(C)C)c1C | inactive | 
COP(=S)(OC)SCn1nnc2ccccc2c1=O |  | 4.85 µM (active)

Each compound was assayed against Serine/threonine-protein phosphatase PP1-alpha catalytic subunit (Homo sapiens) (UniProt P62136) (assay: NVS_ENZ_hPPP1CA: NovaScreen (NVS) Enzymatic Assay for human Protein Phosphatase 1 Aatalytic subunit Alpha (PPP1CA) (AID 2283200)).
Sequence of Serine/threonine-protein phosphatase PP1-alpha catalytic subunit (Homo sapiens) (P62136 whole entry, looked up): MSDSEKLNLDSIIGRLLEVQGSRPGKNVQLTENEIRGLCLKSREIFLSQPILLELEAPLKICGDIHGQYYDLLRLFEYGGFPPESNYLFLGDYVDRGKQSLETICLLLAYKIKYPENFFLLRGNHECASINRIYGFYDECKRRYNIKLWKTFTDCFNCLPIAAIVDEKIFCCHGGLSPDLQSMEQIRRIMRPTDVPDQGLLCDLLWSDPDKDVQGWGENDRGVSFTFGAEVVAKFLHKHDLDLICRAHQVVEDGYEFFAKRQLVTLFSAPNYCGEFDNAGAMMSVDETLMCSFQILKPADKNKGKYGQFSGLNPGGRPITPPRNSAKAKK
Outline: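 Recombinant enzyme activity read by fluorescence with electrophoretic mobility shift separating substrate from product, 1.33 h after dosing; loss of signal vs DMSO baseline. Primary screen in duplicate at 25 uM; actives retested in concentration-response up to 50 uM.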

SMILES | AC50 | outcome
O=P(O)(O)CCCl | 9.89 µM (active) | 
CC(C)NC(=O)N1CC(=O)N(c2cc(Cl)cc(Cl)c2)C1=O |  | inactive
CCNC(=O)NC(=O)C(C#N)=NOC |  | inactive

The compounds below were run against human Protein Tyrosine Phosphatase Non-receptor Type 1 (PTPN1), PTPN1 (gene 5770) (UniProt P18031) (assay: NVS_ENZ_hPTPN1: NovaScreen (NVS) Enzymatic Assay for human Protein Tyrosine Phosphatase Non-receptor Type 1 (PTPN1) (AID 2283201)).
Sequence of human Protein Tyrosine Phosphatase Non-receptor Type 1 (PTPN1), PTPN1 (gene 5770) (P18031 whole entry, looked up): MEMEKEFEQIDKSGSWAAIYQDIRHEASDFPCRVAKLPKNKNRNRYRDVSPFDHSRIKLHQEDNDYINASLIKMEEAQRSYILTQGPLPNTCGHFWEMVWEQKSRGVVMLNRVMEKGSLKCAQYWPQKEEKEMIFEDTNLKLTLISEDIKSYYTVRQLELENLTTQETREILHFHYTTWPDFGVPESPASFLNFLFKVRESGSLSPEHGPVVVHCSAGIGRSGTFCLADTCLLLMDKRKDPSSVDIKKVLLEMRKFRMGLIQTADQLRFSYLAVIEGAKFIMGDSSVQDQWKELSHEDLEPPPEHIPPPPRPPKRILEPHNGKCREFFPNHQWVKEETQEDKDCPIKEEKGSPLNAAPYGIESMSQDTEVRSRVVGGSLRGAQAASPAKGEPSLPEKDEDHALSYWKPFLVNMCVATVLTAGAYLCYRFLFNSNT
Procedure: (§1) NVS_ENZ_hPTPN1 is a biochemical, single-readout assay that uses extracted gene-proteins in a cell-free assay. Measurements were taken 1.33 hours after chemical dosing in a 384-well plate.NVS_ENZ_hPTPN1 is one of one assay component(s) measured or calculated from the NVS_ENZ_hPTPN1 assay. It is designed to make measurements of enzyme activity, a form of enzyme reporter, as detected with fluorescence intensity signals by Fluorescence and electrophoretic mobility shift technology.Data from the assay component NVS_ENZ_hPTPN1 was analyzed into 1 assay endpoint. This assay endpoint, NVS_ENZ_hPTPN1, was analyzed in the positive analysis fitting direction relative to DMSO as the negative control and baseline of activity. Using a type of enzyme reporter, loss-of-signal activity can be used to understand changes in the enzymatic activity as they relate to the gene PTPN1. Furthermore, this assay endpoint can be referred to as a primary readout, because this assay has produced multiple assay endpoints where this one serves a enzymatic activity function. To generalize the intended target to other relatable targets, this assay endpoint is annotated to the phosphatase intended target family, where the subfamily is non-receptor tyrosine phosphatase.
(§2) Binding assays used specific radioligands (tritiated, iodinated) with non-radioactive competitive displacement ligands in agonist or antagonist protocols (as indicated) and various reference compounds and inhibitors to titrate specific binding to receptors and transporters. Most enzyme assays (CYPs, kinases, phosphatases, proteases, HDACs) used recombinant protein and specific substrates (fluorescence mostly, some colorimetric and radioactive) and inhibitors, followed by a biochemical separation of substrate and product. All assays for the biochemical HTS were initially run in duplicate at a single concentration (10 uM for CYP450 assays and 25 uM for all others). Assay-chemical combinations meeting a pre-defined threshold (e.g., 30% inhibition and other criteria defined below) were then run in singleton concentration-response format with maximum concentration of 20 uM for CYPs and 50 uM for all others. Each assay was run with positive and negative controls, and concurrent controls on every plate. The follow-up (secondary) screen tested active chemical-pairs in concentration series, as well as a few additional assays not tested in the primary screen, some selected negative inactives, and several cases re-run in the concentration series for confirmatory purposes.

SMILES | outcome
CCCC(=NOCC)C1=C(O)CC(CC(C)SCC)CC1=O (stereo not given) | inactive
Nc1c(Cl)c(Cl)nc(C(=O)O)c1Cl | inactive
Nc1cnn(-c2ccccc2)c(=O)c1Cl | inactive
CCOc1nc(F)cc2nc(S(=O)(=O)Nc3c(Cl)cccc3Cl)nn12 | inactive
N#Cc1c[nH]cc1-c1cccc2c1OC(F)(F)O2 | inactive
CN=C=S | inactive
CC(C)N1C(=O)N(c2ccccc2)CSC1=NC(C)(C)C | inactive

The compounds below were run against human Phosphatase and Tensin Homolog (PTEN), PTEN (gene 5728) (UniProt P60484) (assay: NVS_ENZ_hPTEN: NovaScreen (NVS) Enzymatic Assay for human Phosphatase and Tensin Homolog (PTEN) (AID 2283203)).
Sequence of human Phosphatase and Tensin Homolog (PTEN), PTEN (gene 5728) (P60484 whole entry, looked up): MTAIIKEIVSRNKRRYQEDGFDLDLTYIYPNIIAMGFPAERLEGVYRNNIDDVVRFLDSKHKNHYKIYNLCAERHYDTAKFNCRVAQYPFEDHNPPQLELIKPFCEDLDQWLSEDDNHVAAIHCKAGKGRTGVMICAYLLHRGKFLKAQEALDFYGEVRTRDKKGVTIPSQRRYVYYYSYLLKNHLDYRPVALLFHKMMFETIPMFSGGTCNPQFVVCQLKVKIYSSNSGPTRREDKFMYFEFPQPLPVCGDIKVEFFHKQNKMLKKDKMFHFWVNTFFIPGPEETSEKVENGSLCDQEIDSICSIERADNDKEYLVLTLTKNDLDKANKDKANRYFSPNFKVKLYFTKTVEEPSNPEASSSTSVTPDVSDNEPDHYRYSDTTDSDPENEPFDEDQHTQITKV
Procedure: as §1, with “NVS_ENZ_hPTEN” for “NVS_ENZ_hPTPN1”, “1 hour” for “1.33 hours”, “plate.NVS_ENZ_hPTEN” for “plate.NVS_ENZ_hPTPN1”, “NVS_ENZ_hPTEN,” for “NVS_ENZ_hPTPN1,”, “PTEN.” for “PTPN1.”, “dual-specific” for “non-receptor tyrosine”
as §2, with “Assay-chemical combinations meeting a pre-defined threshold (e.g., 30% inhibition and other criteria defined below) were then run in singleton concentration-response format with maximum concentration of 20 uM for CYPs and 50 uM for all others.” left out

SMILES | AC50 | outcome
CCCC(=NOCC)C1=C(O)CC(CC(C)SCC)CC1=O (stereo not given) | 18.2 µM (active) | 
O=C1C2CC=CCC2C(=O)N1SC(Cl)(Cl)Cl (stereo not given) | 23 µM (active) | 
CCOc1nc(F)cc2nc(S(=O)(=O)Nc3c(Cl)cccc3Cl)nn12 | 29.9 µM (active) | 
N#CN=C1SCCN1Cc1ccc(Cl)nc1 |  | inactive

Each compound was assayed against Tyrosine-protein phosphatase non-receptor type 14 (Homo sapiens) (UniProt Q15678) (assay: NVS_ENZ_hPTPN14: NovaScreen (NVS) Enzymatic Assay for human Protein Tyrosine Phosphatase Non-receptor Type 14 (PTPN14) (AID 2283206)).
Sequence of Tyrosine-protein phosphatase non-receptor type 14 (Homo sapiens) (Q15678 whole entry, looked up): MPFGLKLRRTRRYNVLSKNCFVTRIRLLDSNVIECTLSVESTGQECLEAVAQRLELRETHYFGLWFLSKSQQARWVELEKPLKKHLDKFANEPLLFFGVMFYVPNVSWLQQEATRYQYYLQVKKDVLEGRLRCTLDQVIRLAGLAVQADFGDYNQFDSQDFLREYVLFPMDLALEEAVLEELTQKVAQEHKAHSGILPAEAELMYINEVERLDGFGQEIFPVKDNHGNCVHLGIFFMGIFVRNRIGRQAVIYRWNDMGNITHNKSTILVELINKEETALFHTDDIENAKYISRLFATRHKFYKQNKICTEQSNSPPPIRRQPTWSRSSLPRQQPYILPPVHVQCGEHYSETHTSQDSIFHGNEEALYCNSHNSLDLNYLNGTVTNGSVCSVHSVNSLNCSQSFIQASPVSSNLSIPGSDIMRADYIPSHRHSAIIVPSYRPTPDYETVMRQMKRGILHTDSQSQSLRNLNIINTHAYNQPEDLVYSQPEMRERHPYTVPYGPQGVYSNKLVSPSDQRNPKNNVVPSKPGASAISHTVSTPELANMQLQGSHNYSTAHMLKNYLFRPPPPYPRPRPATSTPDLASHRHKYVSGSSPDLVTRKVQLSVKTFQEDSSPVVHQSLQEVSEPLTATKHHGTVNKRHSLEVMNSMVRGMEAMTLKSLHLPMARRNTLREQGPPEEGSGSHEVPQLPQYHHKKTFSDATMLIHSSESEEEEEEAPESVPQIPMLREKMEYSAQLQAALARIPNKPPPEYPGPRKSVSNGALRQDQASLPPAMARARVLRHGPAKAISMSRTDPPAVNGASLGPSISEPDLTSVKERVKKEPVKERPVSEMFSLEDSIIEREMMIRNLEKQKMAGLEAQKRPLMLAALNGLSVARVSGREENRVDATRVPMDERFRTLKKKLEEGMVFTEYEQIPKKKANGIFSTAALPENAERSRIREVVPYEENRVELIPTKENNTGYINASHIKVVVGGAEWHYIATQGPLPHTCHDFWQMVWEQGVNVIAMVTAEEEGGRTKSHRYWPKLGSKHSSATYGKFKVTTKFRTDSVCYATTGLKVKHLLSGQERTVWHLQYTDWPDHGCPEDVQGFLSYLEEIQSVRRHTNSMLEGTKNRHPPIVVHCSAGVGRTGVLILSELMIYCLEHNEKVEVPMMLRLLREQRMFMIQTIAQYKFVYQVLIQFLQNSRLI
Procedure: as §1, with “NVS_ENZ_hPTPN14” for “NVS_ENZ_hPTPN1”, “0.5 hour” for “1.33 hours”, “plate.NVS_ENZ_hPTPN14” for “plate.NVS_ENZ_hPTPN1”, “NVS_ENZ_hPTPN14,” for “NVS_ENZ_hPTPN1,”, “PTPN14.” for “PTPN1.”
as §2

SMILES | outcome
O=C1C2CC=CCC2C(=O)N1SC(Cl)(Cl)Cl (stereo not given) | inactive
CCOP(=O)(OCC)Oc1nc(Cl)c(Cl)cc1Cl | inactive
COP(=S)(OC)Oc1ccc([N+](=O)[O-])c(C)c1 | inactive
CS(=O)(=O)c1cc(C(F)(F)F)ccc1C(=O)c1cnoc1C1CC1 | inactive
COP(=S)(OC)SCn1nnc2ccccc2c1=O | inactive

Each compound was assayed against human Protein Tyrosine Phosphatase Non-receptor Type 2 (PTPN2), PTPN2 (gene 5771) (UniProt P17706) (assay: NVS_ENZ_hPTPN2: NovaScreen (NVS) Enzymatic Assay for human Protein Tyrosine Phosphatase Non-receptor Type 2 (PTPN2) (AID 2283207)).
Sequence of human Protein Tyrosine Phosphatase Non-receptor Type 2 (PTPN2), PTPN2 (gene 5771) (P17706 whole entry, looked up): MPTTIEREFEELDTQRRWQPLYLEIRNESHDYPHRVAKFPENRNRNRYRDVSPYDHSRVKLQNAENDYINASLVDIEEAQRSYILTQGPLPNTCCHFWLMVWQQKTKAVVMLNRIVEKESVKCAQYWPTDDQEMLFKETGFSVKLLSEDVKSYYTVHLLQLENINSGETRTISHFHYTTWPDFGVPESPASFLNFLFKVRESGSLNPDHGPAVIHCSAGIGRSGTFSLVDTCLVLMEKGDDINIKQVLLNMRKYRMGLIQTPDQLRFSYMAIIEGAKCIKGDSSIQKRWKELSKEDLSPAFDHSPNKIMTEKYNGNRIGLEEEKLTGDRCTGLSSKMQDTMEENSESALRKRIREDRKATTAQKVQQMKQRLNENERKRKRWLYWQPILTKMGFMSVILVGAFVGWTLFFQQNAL
Procedure: as §1, with “NVS_ENZ_hPTPN2” for “NVS_ENZ_hPTPN1”, “1 hour” for “1.33 hours”, “plate.NVS_ENZ_hPTPN2” for “plate.NVS_ENZ_hPTPN1”, “NVS_ENZ_hPTPN2,” for “NVS_ENZ_hPTPN1,”, “PTPN2.” for “PTPN1.”
as §2, with “Assay-chemical combinations meeting a pre-defined threshold (e.g., 30% inhibition and other criteria defined below) were then run in singleton concentration-response format with maximum concentration of 20 uM for CYPs and 50 uM for all others.” left out

SMILES | outcome | AC50
CCCC(=NOCC)C1=C(O)CC(CC(C)SCC)CC1=O (stereo not given) | inactive | 
CCOC(=O)C(C)OC(=O)c1cc(Oc2ccc(C(F)(F)F)cc2Cl)ccc1[N+](=O)[O-] (stereo not given) | inactive | 
O=C1C2CC=CCC2C(=O)N1SC(Cl)(Cl)Cl (stereo not given) |  | 46.9 µM (active)
CN/C(=N\[N+](=O)[O-])NCc1cnc(Cl)s1 | inactive | 
N#CN=C1SCCN1Cc1ccc(Cl)nc1 | inactive | 
CCN(CC)C(=O)C(C)Oc1cccc2ccccc12 (stereo not given) | inactive | 
